Assay [1] addresses 6-phosphogluconate dehydrogenase, decarboxylating (Homo sapiens) (UniProt P52209). Description: inhibition of human phosphogluconate dehydrogenase – biochemical, recombinant enzyme, NADPH absorbance, primary screen (AID 1159550;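 active = at least 20% inhibition of 6-phosphogluconate dehydrogenase activity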). Particulars: recombinant 6PGD, NADPH absorbance 341 nm; at 10 µM; stronger effect = higher value.
Assay [2] is described as follows: EMT-state selective cytotoxicity in co-culture – imaging, PC-3E GFP, TEM4-18 mCherry, primary screen (AID 1345086;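 active = compounds killing one labelled cell type while sparing the other, by normalised counts and ratio limits, not self-fluorescent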;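 for all read-outs here: cells exposed to compound for 72 h before imaging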;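 for red/green cell ratio (normalised): normalised mesenchymal count divided by normalised epithelial count so high means epithelial killing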). As to conditions: PC-3E GFP / TEM4-18 mCherry co-culture, imaging cell counts, at 1 µM; for red/green cell ratio (normalised): actives lie on both sides.
For assay [3], the system named is Aerobactin synthetase IucA (Klebsiella pneumoniae hvKP1). Description: IucA enzyme inhibition, primary screen, biochemical, Spectrum library (AID 1346200).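 Note: 100% = wells without compound and 0% = wells lacking enzyme.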 Particulars: malachite green pyrophosphate, A620, at 8 µM, stronger effect = lower value.
Assay [4] addresses Mitogen-activated protein kinase 7 (Homo sapiens) (UniProt Q13164). In words: Gal4-ERK5 driven luciferase induction – cell-based, HTS, primary screen (AID 1508626;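 active = luciferase signal above three times the same-plate solvent-only control wells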;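 note: luciferase driven by Gal4-ERK5 fusion binding five Gal4 sites before minimal TATA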). As to conditions: HeLa Gal4-ERK5 transactivation, 18 h, at 5 µM, stronger effect = higher value.
The nature of assay [5]: blockers of polyQ-driven CASP3 activation – cell-based (AID 1583). As to conditions: polyglutamine-induced caspase-3 activation, cell assay; stronger effect = higher value;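 tested at 10 µM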.
Assay [6] is described as follows: yeast 75Q aggregation reduction – 75Q-TubU reporter (AID 1593). Particulars: Yeast 75Q polyglutamine aggregation reporter.
The nature of assay [7]: restoration of touch response, mutant HTT neurons – whole organism, C. elegans mechanosensory neurons, N-terminal huntingtin (AID 1599). Particulars: C. elegans polyQ-huntingtin mechanosensory neurons, stronger effect = higher value.
Assay [8] can be described thus: blockers of cytochrome c efflux from mitochondria – biochemical, purified mitochondria (AID 1603).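 Note: mouse liver mitochondria challenged with calcium chloride; signal normalized to the plate average as 100%.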 As to conditions: stronger effect = lower value.
The nature of assay [9]: polyglutamine aggregate formation blockers (AID 1604). Particulars: polyglutamine-induced protein aggregation inhibition assay; stronger effect = higher value; tested at 2.5 µM.
Assay [10] is described as follows: glutamate transport activators, MN-1 cells, MN-1 cell line (AID 1612).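 Note: tested at 1 µM final; 0% = mean of DMSO vehicle wells on each plate; positive means more glutamate uptake than control and negative means less.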 As to conditions: MN-1 motor neuron cells, stronger effect = higher value.
A short description of assay [11]: GFP-Q80 aggregate reduction, neuronal-like cells, cell-based, NGF-treated PC12, GFPQ80 (AID 1614).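 Note: lower means fewer inclusions and 0 means no inclusions at all.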 Particulars: PC12 NGF-treated GFP-polyQ80 inclusion reduction.
A short description of assay [12]: 75Q-TubH aggregate inhibition, S. cerevisiae, yeast (AID 1616). As to conditions: S. cerevisiae 75Q-TubH polyglutamine aggregation suppression; stronger effect = higher value.
The mark [13] stands for this setting: measured here: epithelial PC-3E GFP cell survival.
The mark [14] stands for this setting: measured here: mesenchymal TEM4-18 mCherry cell survival.
[15] abbreviates: counts scaled to control wells, 1 = unselective.

For some assays here: Results with a measured potency or affinity are listed apart. Activity calls are given as the source filed them. Unless noted, the rule behind the calls is not given here.

6-phosphogluconate dehydrogenase, decarboxylating (Homo sapiens), sequence (P52209 whole entry, looked up): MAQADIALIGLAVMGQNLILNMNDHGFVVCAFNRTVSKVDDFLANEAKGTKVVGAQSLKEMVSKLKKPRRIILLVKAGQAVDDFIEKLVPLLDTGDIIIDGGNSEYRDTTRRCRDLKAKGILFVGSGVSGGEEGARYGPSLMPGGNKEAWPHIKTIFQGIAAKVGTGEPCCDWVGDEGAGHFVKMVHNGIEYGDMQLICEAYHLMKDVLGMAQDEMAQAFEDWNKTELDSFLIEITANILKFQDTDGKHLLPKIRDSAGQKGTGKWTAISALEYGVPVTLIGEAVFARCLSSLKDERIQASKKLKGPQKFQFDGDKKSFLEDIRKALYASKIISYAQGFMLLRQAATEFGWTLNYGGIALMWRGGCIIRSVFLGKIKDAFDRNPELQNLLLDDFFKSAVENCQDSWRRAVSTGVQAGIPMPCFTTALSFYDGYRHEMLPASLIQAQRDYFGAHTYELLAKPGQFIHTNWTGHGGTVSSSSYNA
Mitogen-activated protein kinase 7 (Homo sapiens), sequence (Q13164 whole entry, looked up, the tested form may be a part): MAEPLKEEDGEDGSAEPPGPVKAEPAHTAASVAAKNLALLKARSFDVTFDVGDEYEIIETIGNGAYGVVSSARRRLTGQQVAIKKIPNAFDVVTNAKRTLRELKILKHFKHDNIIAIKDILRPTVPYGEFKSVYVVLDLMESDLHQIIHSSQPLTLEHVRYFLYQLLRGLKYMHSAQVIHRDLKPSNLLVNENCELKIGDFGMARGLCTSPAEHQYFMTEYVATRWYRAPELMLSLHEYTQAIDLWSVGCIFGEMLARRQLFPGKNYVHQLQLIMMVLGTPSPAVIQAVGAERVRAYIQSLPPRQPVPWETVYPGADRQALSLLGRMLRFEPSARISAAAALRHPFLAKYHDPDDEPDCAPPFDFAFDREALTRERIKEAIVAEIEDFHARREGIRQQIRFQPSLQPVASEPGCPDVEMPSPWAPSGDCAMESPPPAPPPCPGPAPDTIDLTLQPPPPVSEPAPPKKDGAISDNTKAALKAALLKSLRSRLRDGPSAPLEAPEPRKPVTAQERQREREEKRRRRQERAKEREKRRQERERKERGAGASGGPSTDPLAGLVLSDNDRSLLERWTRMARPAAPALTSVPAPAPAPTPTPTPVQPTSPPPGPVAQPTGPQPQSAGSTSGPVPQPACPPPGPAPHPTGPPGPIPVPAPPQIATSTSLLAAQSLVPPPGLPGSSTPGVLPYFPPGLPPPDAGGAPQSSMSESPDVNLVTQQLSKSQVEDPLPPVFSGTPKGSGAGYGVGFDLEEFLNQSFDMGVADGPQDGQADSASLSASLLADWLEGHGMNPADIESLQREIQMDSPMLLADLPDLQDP

As usually defined, the inhibition is the drop in the measured response relative to a control, in per cent. `CC(=O)Oc1ccc(/C=C/c2cc(OC(C)=O)cc(OC(C)=O)c2)cc1`: the inhibition in [1] is -2.26% (inactive). In addition, the red/green cell ratio (normalised) in [2] is 1.01 (inactive). Moreover, the normalised cell number was found to be 0.98 in assay [2] (setting [13]) and 1 in assay [2] (setting [14]). Also, the activity remaining in assay [3] was 103% (inactive). In assay [4], the luciferase signal is 20 AU (inactive).
Turning to `CN1CCCCC1c1ccc(-c2cccnc2)nc1` (centres undefined), the inhibition in [1] is -0.658% (inactive). The red/green cell ratio (normalised) in assay [2] (setting [15]) is 1.09 (inactive). The normalised cell number in [2] (setting [13]) was determined as 0.96; in [2] (setting [14]) it was 1.04. In [3], the activity remaining is 113% (inactive). In addition, in assay [4], the luciferase signal is 52 AU (inactive).
In the case of `Cc1[nH]c2ccccc2c1CN(C)C`, the inhibition in assay [1] is -5.39% (inactive). Further, the red/green cell ratio (normalised) in [2] was 0.92 (inactive). In addition, the normalised cell number was 0.99 in [2] (setting [13]) and 0.91 in [2] (setting [14]). In addition, in assay [3], the activity remaining was 101% (inactive). The luciferase signal in assay [4] is 44 AU (inactive).
With `C/C=C/c1ccc2c(c1)OCO2`, in assay [1], the inhibition is -4.44% (inactive). In [2], the red/green cell ratio (normalised) is 0.96 (inactive). For the same compound, the normalised cell number in assay [2] (setting [13]) was determined as 1.11; in [2] (setting [14]) it was 1.06. Besides, the activity remaining in [3] is 80.6% (inactive). For the same compound, the luciferase signal in [4] was 296 AU (active).
Regarding `NC(=O)c1ccc(N)nc1`, in [1], the inhibition is 1.26% (inactive). Also, the red/green cell ratio (normalised) in assay [2] is 0.93 (inactive). Further, the normalised cell number amounted to 1.22 in assay [2] (setting [13]) and 1.14 in assay [2] (setting [14]). The activity remaining in assay [3] is 120% (inactive). Further, the luciferase signal in assay [4] was 24 AU (inactive).
As for `COc1cc2c(cc1OC)[C@@H]1C(=O)c3ccc4oc(C(C)C)cc4c3O[C@@H]1CO2`, the inhibition in [1] is 4.17% (inactive). The red/green cell ratio (normalised) in assay [2] is 0.79 (inactive). The normalised cell number in assay [2] (setting [13]) is 1.25; in assay [2] (setting [14]) it was 0.98. Moreover, in assay [3], the activity remaining is 104% (inactive). The luciferase signal in [4] is 76 AU (inactive).
For `N#C/C(=C\c1cccc(O)c1)C(=O)O`, the inhibition is 16.4% in assay [5] and 11.3% (inactive) in assay [1]. This compound also had a score in assay [6] of 1.48. The compound further displayed a rescue above control in [7] of -1.13. The cytochrome c release ratio in [8] amounted to 2.28. In assay [9], this compound returned an inhibition of aggregation of 58.6%. Also, the glutamate uptake change in assay [10] is -1.74%. For the same compound, the inclusion score in [11] was 2. This compound gave an aggregation suppression score in [12] of 1.54. The red/green cell ratio (normalised) in assay [2] was 0.88 (inactive). The normalised cell number in [2] (setting [13]) is 1.09; in assay [2] (setting [14]), 0.96. In [3], the activity remaining is 104% (inactive). Besides, the luciferase signal in [4] was 128 AU (inactive).
Take `COc1c2c(cc3c1OCO3)CC[N+](C)=C2`: the inhibition in [1] was 8.25% (inactive). Further, the red/green cell ratio (normalised) in assay [2] (setting [15]) was 1.03 (inactive). The normalised cell number in assay [2] (setting [13]) was 0.97; in [2] (setting [14]), 1. Further, the activity remaining in [3] is 99.6% (inactive). Also, the luciferase signal in assay [4] was 20 AU (inactive).
On to `C=C(C)c1cc2cc(C(C)=O)c(O)cc2o1`, for which, in assay [1], the inhibition was 13.2% (inactive). In assay [2], the red/green cell ratio (normalised) is 0.8 (inactive). Besides, the values for the normalised cell number in [2] (setting [13]) and in assay [2] (setting [14]) were 1.14 and 0.92, respectively. Further, the activity remaining in [3] is 104% (inactive). Further, in assay [4], the luciferase signal was 64 AU (inactive).
`CC(=O)OC1CCC23C(=O)OC45CCC(C6=CC(=O)OC6)C4(C)CCC2C5CCC3(O)C1` (centres undefined): in assay [1], the inhibition is -5.39% (inactive). In addition, in assay [2], the red/green cell ratio (normalised) was 0.32 (inactive). Further, the values for the normalised cell number in assay [2] (setting [13]) and in assay [2] (setting [14]) were 0.2 and 0.07, respectively. The activity remaining in assay [3] was 124% (inactive). Further, in [4], the luciferase signal was 16 AU (inactive).
In the case of `COc1cc(OC)c2c(c1)O[C@H](c1ccc(OC)c(OC)c1)[C@@H](O)C2`, in [1], the inhibition is 14.9% (inactive). Besides, in assay [2], the red/green cell ratio (normalised) is 0.81 (inactive). Also, the normalised cell number in assay [2] (setting [13]) turned out to be 0.96; in [2] (setting [14]), 0.78. For the same compound, the activity remaining in [3] was 111% (inactive). Moreover, the luciferase signal in [4] was 32 AU (inactive).
Turning to `O=c1cccc2n1CC1CC2CN2CCCC[C@@H]12` (some centres undefined), the inhibition in assay [1] was 1.69% (inactive). For the same compound, the red/green cell ratio (normalised) in assay [2] (setting [15]) was 1.02 (inactive). Besides, the results for the normalised cell number in assay [2] (setting [13]) and in [2] (setting [14]) were 0.92 and 0.94, respectively. The activity remaining in assay [3] was 116% (inactive). For the same compound, the luciferase signal in [4] is 56 AU (inactive).
Regarding `COc1ccc(/C=C/c2cc(O)cc(O)c2)cc1`, the inhibition in assay [1] is 16.8% (inactive). In [2], the red/green cell ratio (normalised) is 1.08 (inactive). Besides, the normalised cell number in assay [2] (setting [13]) is 0.95; in assay [2] (setting [14]), 1.03. For the same compound, the activity remaining in assay [3] was 103% (inactive). Moreover, the luciferase signal in assay [4] is 176 AU (inactive).
Turning to `COc1cc2c(cc1-c1cc3cc4ccoc4cc3oc1=O)OCO2`, the inhibition in [1] was 0.213% (inactive). The red/green cell ratio (normalised) in assay [2] is 0.88 (inactive). Also, the results for the normalised cell number in [2] (setting [13]) and in assay [2] (setting [14]) were 0.99 and 0.87, respectively. Moreover, the activity remaining in [3] was 113% (inactive). Moreover, in assay [4], the luciferase signal was 44 AU (inactive).
`O=[N+]([O-])c1ccc(O)c([N+](=O)[O-])c1`: the inhibition in assay [1] is -2.82% (inactive). For the same compound, the red/green cell ratio (normalised) in assay [2] is 0.86 (inactive). Also, the results for the normalised cell number in [2] (setting [13]) and in [2] (setting [14]) were 1.08 and 0.93, respectively. The activity remaining in assay [3] is 110% (inactive). Also, the luciferase signal in [4] was 44 AU (inactive).
Regarding `O=C1NC(=O)C(=O)C(=O)N1`, in assay [1], the inhibition was -13.9% (inactive). Moreover, in assay [2], the red/green cell ratio (normalised) is 0.89 (inactive). The normalised cell number in assay [2] (setting [13]) came to 1.09; in assay [2] (setting [14]) it was 0.98. Further, the activity remaining in assay [3] was 123% (inactive). For the same compound, the luciferase signal in [4] was 44 AU (inactive).
As for `COc1ccc(C(=O)O)cc1OC`, the inhibition in [1] is 7.84% (inactive). For the same compound, the red/green cell ratio (normalised) in assay [2] was 0.77 (inactive). Moreover, the normalised cell number in assay [2] (setting [13]) amounted to 1.22; in assay [2] (setting [14]), 0.94. In assay [3], the activity remaining was 78.5% (inactive). Besides, the luciferase signal in assay [4] is 40 AU (inactive).
On to `COC(=O)NC(=S)Nc1ccccc1NC(=S)NC(=O)OC`, for which the inhibition in assay [1] was -13.9% (inactive). In addition, in assay [2], the red/green cell ratio (normalised) was 0.85 (inactive). Further, the values for the normalised cell number in assay [2] (setting [13]) and in assay [2] (setting [14]) were 1.16 and 0.98, respectively. Besides, the activity remaining in assay [3] was 110% (inactive). In addition, in [4], the luciferase signal was 8 AU (inactive).
`CC1=CCCC2C1(C)CCC(C)C2(C)CC/C(C)=C/C[n+]1cn(C)c2c(N)ncnc21` (centres undefined): the inhibition in assay [1] is 12% (inactive). Moreover, the red/green cell ratio (normalised) in assay [2] was 0.92 (inactive). For the same compound, the normalised cell number in [2] (setting [13]) turned out to be 0.97; in [2] (setting [14]), 0.89. Moreover, in [3], the activity remaining was 115% (inactive). Besides, the luciferase signal in assay [4] is 64 AU (inactive).
With `CC[C@@]1(O)C[C@H](O)c2c(cc3c(c2O)C(=O)c2c(O)ccc(O)c2C3=O)[C@H]1C(=O)OC`, the inhibition in assay [1] is 10.8% (inactive). Further, in assay [2], the red/green cell ratio (normalised) is 0.85 (inactive). The normalised cell number in [2] (setting [13]) was 0.96; in assay [2] (setting [14]), 0.82. Further, in [3], the activity remaining was 112% (inactive). For the same compound, the luciferase signal in assay [4] was 52 AU (inactive).
For `CC(C)=CCCC1(C)C=Cc2c(O)c3c(c(CC=C(C)C)c2O1)OC12C(CC4CC1C(C)(C)OC2(C/C=C(/C)C(=O)O)C4O)C3=O` (centres undefined), in assay [1], the inhibition was -6.13% (inactive). The red/green cell ratio (normalised) in [2] was 1.11 (inactive). The values for the normalised cell number in assay [2] (setting [13]) and in assay [2] (setting [14]) were 0.96 and 1.07, respectively. In addition, the activity remaining in assay [3] is 119% (inactive). Also, the luciferase signal in [4] was 96 AU (inactive).

Values taken from PubChem BioAssay.
